# Assay results taken from PubChem BioAssay.
# Results filed as inconclusive are left out. Active and inactive are the calls of the source. Cut-off read from the data, not from the text of the source, unless noted: active = parasite load remaining mostly below about 12% (no sharp cut-off); inactive = mostly above about 10%.
# Experiments:
# [1] = biological target: ATP-dependent translocase ABCB1 (Homo sapiens) (UniProt P08183); assay: P-glycoprotein substrate transport blockade – cell-based (AID 377; in the data active = fluorescence slope change above about 50%); conditions: MDR1-expressing cells, fluorescent substrate accumulation slope; stronger effect = higher value; concentration not given here
# ATP-dependent translocase ABCB1 (Homo sapiens), sequence (P08183 whole entry, looked up): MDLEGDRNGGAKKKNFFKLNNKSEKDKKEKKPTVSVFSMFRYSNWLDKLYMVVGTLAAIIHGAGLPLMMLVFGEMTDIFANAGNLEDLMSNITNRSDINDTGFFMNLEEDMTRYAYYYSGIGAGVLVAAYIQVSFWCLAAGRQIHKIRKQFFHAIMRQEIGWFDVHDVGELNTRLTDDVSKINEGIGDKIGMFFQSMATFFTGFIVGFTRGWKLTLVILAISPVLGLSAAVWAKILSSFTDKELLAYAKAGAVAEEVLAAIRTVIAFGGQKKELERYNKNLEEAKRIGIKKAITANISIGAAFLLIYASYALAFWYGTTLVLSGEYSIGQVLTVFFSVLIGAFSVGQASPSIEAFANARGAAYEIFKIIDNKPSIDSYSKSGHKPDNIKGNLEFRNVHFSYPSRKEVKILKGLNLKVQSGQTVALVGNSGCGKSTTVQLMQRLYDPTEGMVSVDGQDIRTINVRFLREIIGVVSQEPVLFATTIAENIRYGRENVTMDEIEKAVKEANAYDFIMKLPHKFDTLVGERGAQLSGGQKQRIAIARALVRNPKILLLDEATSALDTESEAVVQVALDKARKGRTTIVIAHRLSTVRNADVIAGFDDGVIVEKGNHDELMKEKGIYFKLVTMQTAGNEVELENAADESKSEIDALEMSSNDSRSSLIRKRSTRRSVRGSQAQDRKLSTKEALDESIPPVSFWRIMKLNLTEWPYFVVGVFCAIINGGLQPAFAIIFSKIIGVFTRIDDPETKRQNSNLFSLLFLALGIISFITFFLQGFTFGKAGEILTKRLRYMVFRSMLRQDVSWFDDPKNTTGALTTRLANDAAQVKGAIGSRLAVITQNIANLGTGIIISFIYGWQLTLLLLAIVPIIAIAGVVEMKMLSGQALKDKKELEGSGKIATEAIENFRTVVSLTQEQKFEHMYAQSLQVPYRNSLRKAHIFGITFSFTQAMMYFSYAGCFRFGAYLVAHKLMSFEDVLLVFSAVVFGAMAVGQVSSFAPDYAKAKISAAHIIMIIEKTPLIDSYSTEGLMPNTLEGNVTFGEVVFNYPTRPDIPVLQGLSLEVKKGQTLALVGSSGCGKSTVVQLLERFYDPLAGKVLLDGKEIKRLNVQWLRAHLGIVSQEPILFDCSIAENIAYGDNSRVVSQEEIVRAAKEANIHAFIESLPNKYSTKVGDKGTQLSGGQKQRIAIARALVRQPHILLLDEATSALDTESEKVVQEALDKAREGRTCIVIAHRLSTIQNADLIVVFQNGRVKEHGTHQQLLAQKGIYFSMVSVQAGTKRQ
# [2] = compounds altering viability of human ES cells (AID 493140; call rule not given here;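 note: cells exposed to compounds for four days before counting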); conditions: human embryonic stem cell survival screen; stronger effect = higher value
# [3] = P. berghei load reduction in hepatocytes – cell-based, HepG2, luciferase luminescence, HepG2 viability, primary screen (AID 624349);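 note: 100% = mean of DMSO negative control wells on the same plate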; conditions: P. berghei liver stage in HepG2, luciferase luminescence, concentration not given here; parasite load remaining: stronger effect = lower value; viability: measured here: HepG2 viability without parasites
Compound,fluorescence slope change [1],survival [2],parasite load remaining [3],viability [3]
O=S(=O)(O)CCN1CCN(CCO)CC1,26.7% (inactive),–,–,–
C[C@H](CCC(=O)O)[C@H]1CC[C@H]2[C@@H]3C(O)C[C@@H]4CC(O)CC[C@]4(C)[C@H]3CC[C@]12C (stereo partly drawn),167% (active),–,–,–
O=C(O)CCCC[C@@H]1SCC2NC(=O)NC21 (stereo partly drawn),79.8% (active),–,–,–
CO[C@@H]1[C@@H](OC2OC(C)C(OC3CC(C)(O)C(OC(=O)CC(C)C)C(C)O3)C(N(C)C)C2O)[C@@H](CC=O)C[C@@H](C)[C@@H](O)/C=C/C=C/C[C@@H](C)OC(=O)C[C@H]1OC(C)=O (stereo partly drawn),127% (active),16.8 (inactive),90.7% (inactive),92.1%
CN(N=O)C(=O)N[C@@H]1C(O)OC(CO)[C@@H](O)[C@H]1O (stereo partly drawn),25.6% (inactive),–,–,–
CCOC(=O)Oc1c(OC)cc(C(=O)OC2CC3CN4CCc5c([nH]c6cc(OC)ccc56)C4CC3C(C(=O)OC)C2OC)cc1OC (stereo not drawn),–,6.25 (inactive),55.8% (inactive),77.6%
NCC1OC(COC[C@@H]2C(O)[C@H](OC3C(O)C(N)CC(N)C3OC3OC(CN)C(O)C(O)C3N)O[C@@H]2CO)C(N)C(O)C1O (stereo partly drawn),–,12.3 (inactive),91.3% (inactive),89.7%
O=C1O[C@H](C(O)CO)[C@H](O)C1O (stereo partly drawn),–,4.42 (inactive),68.2% (inactive),76.1%
C[C@]12CCC(=O)C[C@H]1CC(=O)[C@@H]1[C@@H]2CC(=O)[C@]2(C)CCC[C@@H]12 (tested in a mixture with another compound),–,19.5 (inactive),107% (inactive),86.8%
Nc1c2ccccc2nc2c(O)cccc12,–,5.5 (inactive),80.8% (inactive),77.4%
C=CC1=C(C(=O)O)N2C(=O)[C@@H](NC(=O)/C(=N/OCC(=O)O)c3csc(N)n3)[C@H]2SC1 (stereo in doubt),–,5.58 (inactive),92.8% (inactive),73.2%
C=C1CC[C@@H](O)C/C1=C/C=C1\CCC[C@]2(C)[C@@H]([C@H](C)CCCC(C)C)CC[C@@H]12,–,15.8 (inactive),79.3% (inactive),76%
CC(C)(CO)[C@H](O)C(=O)NCCC(=O)O,–,19.5 (inactive),85.1% (inactive),77.3%
CN(C)CC/C=C1/c2ccccc2CSc2ccccc21,–,3.75 (inactive),68.1% (inactive),76.6%
C1CCN2C[C@H]3C[C@@H](CN4CCCC[C@@H]34)[C@H]2C1,–,10 (inactive),73.9% (inactive),72.2%
CC[C@H]1OC(=O)[C@H](C)[C@@H](O[C@H]2C[C@@](C)(OC)[C@@H](O)[C@H](C)O2)[C@H](C)[C@@H](O[C@H]2O[C@H](C)C[C@H](N(C)C)[C@H]2O)[C@](C)(O)C[C@@H](C)C(=O)[C@H](C)[C@@H](O)[C@]1(C)O,–,35.4 (inactive),97.5% (inactive),81.9%
O=C(N[C@H](CO)[C@@H](O)c1ccc([N+](=O)[O-])cc1)C(Cl)Cl,–,26.4 (inactive),100% (inactive),91.7%
Cc1c(C)c2c(c(C)c1O)CC[C@](C)(CCC[C@@H](C)CCC[C@@H](C)CCCC(C)C)O2,–,5.83 (inactive),52.8% (inactive),78.5%
CC(C)(O/N=C(/C(=O)N[C@@H]1C(=O)N2C(C(=O)[O-])=C(C[n+]3ccccc3)CS[C@H]12)c1csc(N)n1)C(=O)O,–,5.92 (inactive),88.2% (inactive),82.6%
CC(C)CC(=O)NC(C(=O)N[C@H](C(=O)NC(CC(C)C)[C@@H](O)CC(=O)N[C@@H](C)C(=O)NC(CC(C)C)[C@@H](O)CC(=O)O)C(C)C)C(C)C (stereo partly drawn),–,5.42 (inactive),67.7% (inactive),80.5%
O=c1[nH]c(=O)n([C@H]2CC(O)[C@@H](CO)O2)cc1I (stereo partly drawn),–,6.25 (inactive),130% (inactive),96.5%
O=C(O)c1ccc2c3c1cccc3c(=O)n1c3ccccc3nc21,–,–,44% (inactive),75.2%
